In PubChem BioAssay (Tox21):
Records with an inconclusive call do not appear. Where a call stands in place of a potency, no number is given. Active and inactive are the calls of the source. Unless noted, the call rests on the fitted dose curve; in most records, active means well fitted curve in the direction sought with a large enough effect in the repeat runs; inconclusive means weak or mixed curves; inactive means no such curve, though single readings can be large; an effect the other way counts as inactive or inconclusive.

Key:
[1] = target: Androgen receptor (Homo sapiens) (UniProt P10275); test: qHTS assay to identify small molecule antagonists of the androgen receptor (AR) signaling pathway using the MDA cell line in the presence of 0.5 nM R1881 (AID 1259243); further: potency means the concentration at half of the fitted maximal effect; nearly all actives have a fitted effect of over 50% in size
How it was run: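 Reporter cells cultured without CO2 receive test chemicals, then 0.5 nM R1881 final; after 16 hr at 37C, ONE-Glo is added and light output recorded.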

[2] = qHTS assay to identify small molecule HDAC inhibitors (AID 1259364);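 further: wild-type HCT-116 cells with endogenous class I/II HDAC activity; top concentration of the series differs between compounds; nearly all actives have a fitted effect of over 45% in size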
How it was run: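 Read-out: luminescence of HDAC-Glo I/II reagent, 30 min RT, reflecting class I/II deacetylase activity in whole HCT-116 cells pre-exposed 2 h to DMSO-dissolved compounds.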

[3] = qHTS assay to identify small molecule HDAC inhibitors - cell viability counter screen (AID 1259365); further: series mostly up to about 92 µM; nearly all actives have a fitted effect of over 50% in size
How it was run: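 HCT-116 wild-type, overnight attachment; 2hr drug exposure, 37C; CellTiter-Glo luminescent ATP readout after 30min RT.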

[4] = qHTS assay to identify small molecule agonists of the sonic hedgehog signaling (Shh) pathway - cell viability counter screen (AID 1259366); further: nearly all actives have a fitted effect of over 50% in size; further: potency means the concentration at half of the fitted maximal effect
How it was run: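 Compounds in DMSO were pin-transferred onto 3T3 Gli1-Luc cells that had settled 4hr; plates then stood 24hr at 37C and 5% CO2. One hour before the end, CellTiter-Fluor was added and fluorescence recorded.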

[5] = qHTS assay to identify small molecule antagonists of the sonic hedgehog signaling (Shh) pathway - cell viability counter screen (AID 1259367); further: nearly all actives have a fitted effect of over 55% in size; further: potency means the concentration at half of the fitted maximal effect
How it was run: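 Seed 3T3 Gli1-Luc cells at 2,000 per well; incubate 4 hr; add compound in DMSO, then conditioned medium; incubate at 37C with 5% CO2; add CellTiter-Fluor after 23 hr; read fluorescence 1 hr later.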

[6] = qHTS assay to identify small molecule agonists of the sonic hedgehog signaling (Shh) pathway (AID 1259368; calls by dose curve;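 further: NIH/3T3-derived 3T3Gli1-Luc cells carrying a stable Gli1-driven firefly luciferase reporter; series mostly up to about 92 µM; nearly all actives have a fitted effect of over 15% in size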)
How it was run: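 A Gli1 transcriptional response element controlled firefly luciferase in 3T3Gli1-Luc cells. Compounds and a positive control were added 4 hr after plating, and cells were incubated a further 24 hr at 37 C before luminescence detection.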

[7] = qHTS assay to identify small molecule antagonists of the sonic hedgehog signaling (Shh) pathway (AID 1259369; calls by dose curve; further: nearly all actives have a fitted effect of over 45% in size; further: potency means the concentration at half of the fitted maximal effect)
How it was run: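 For antagonist detection, the reporter line received test compounds together with conditioned medium, incubated 24hr at 37 C, 5% CO2, then luminescence was recorded following 30min room-temperature luciferase reagent incubation.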

[8] = qHTS assay to identify small molecule agonists of the estrogen receptor beta (ER-beta) signaling pathway - cell viability counter screen (AID 1259380); further: nearly all actives have a fitted effect of over 30% in size; further: potency means the concentration at half of the fitted maximal effect
How it was run: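 CellTiter-Glo read, 30 min RT, same wells as bla assay; cells ER-beta-UAS-bla HEK293T; 16 hr compound, 37C; medium 2% charcoal-stripped FBS.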

[9] = target: Androgen receptor (Homo sapiens) (UniProt P10275); test: qHTS assay to identify small molecule agonists of the androgen receptor (AR) signaling pathway in the presence of an antagonist (AID 1259381; calls by dose curve; further: nearly all actives have a fitted effect of over 15% in size)
How it was run: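 Test compounds at 15 concentrations were incubated for 16hr with MDA-kb2 reporter cells in presence of 3.0uM nilutamide (final). Signal: ONE-Glo luciferase luminescence.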

[10] = qHTS assay to identify small molecule agonists or antagonists of the thyroid stimulating hormone receptor (TSHR) signaling pathway - wild type cell line counter screen (AID 1259384; calls by dose curve)
How it was run: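 Wild-type Hek293 cells, 800/well, 18 h at 37C, then compound with Ro20-1724 for 30 min RT. cAMP by HTRF (cAMP-d2/anti-cAMP cryptate), 1 h RT, fluorescence read. 15 concentrations, triplicates.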

[11] = target: Thyrotropin receptor (Homo sapiens) (UniProt P16473); test: qHTS assay to identify small molecule antagonists of the thyroid stimulating hormone receptor (TSHR) signaling pathway (AID 1259385; calls by dose curve; further: nearly all actives have a fitted effect of over 20% in size)
How it was run: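 TSHR-HEK293 cells (800/well) plated 18 h, then compounds with Ro20-1724 and TSH at 1.5 ng/mL final, 30 min at room temperature. cAMP quantified by HTRF (cAMP-d2/anti-cAMP-cryptate, 1 h); 15 concentrations in triplicate.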

[12] = qHTS assay to identify small molecule antagonists of the androgen receptor (AR) signaling pathway using the MDA cell line in the presence of 0.5 nM R1881 - cell viability counter screen (AID 1259242); further: nearly all actives have a fitted effect of over 45% in size
How it was run: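 Viability of MDA-kb2 cells was multiplexed with the luciferase AR readout; after 16 hr with compounds and R1881 at 0.5 nM final, CellTiter-Fluor fluorescence was recorded.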

[13] = target: Estrogen receptor (Homo sapiens) (UniProt P03372); test: qHTS assay to identify small molecule antagonists of the estrogen receptor alpha (ER-alpha) signaling pathway using the BG1 cell line in the presence of 0.1 nM 17-beta-estradiol (AID 1259244); further: nearly all actives have a fitted effect of over 50% in size; further: potency means the concentration at half of the fitted maximal effect
How it was run: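 Estradiol at 0.1 nM (final) stimulates the endogenous ER-alpha of VM7Luc4E2 cells carrying an ERE-driven luciferase; compounds are co-incubated 22 h at 37C and luciferase output quantified by luminescence.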

[14] = target: Estrogen receptor beta (Homo sapiens) (UniProt Q92731); test: qHTS assay to identify small molecule agonists of the estrogen receptor beta (ER-beta) signaling pathway (AID 1259377; active means well fitted activation curve with a large enough effect in the signal ratio in the repeat runs, not every such curve was filed as active; the % refers to the signal ratio)
How it was run: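 qHTS in ER-beta-UAS-bla HEK293T cells: 6 hr settling, then 16 hr compound at 37C, then LiveBLAzer substrate 2 h at RT before fluorescence reading.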

[15] = target: Estrogen receptor beta (Homo sapiens) (UniProt Q92731); test: qHTS assay to identify small molecule antagonists of the estrogen receptor beta (ER-beta) signaling pathway (AID 1259378; active means well fitted inhibition curve with a large enough effect in the signal ratio in the repeat runs, not every such curve was filed as active; the % refers to the signal ratio; further: potency means the concentration at half of the fitted maximal effect)
How it was run: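 ER-beta-UAS-bla HEK293T cells in 2% charcoal-stripped FBS medium treated with compound plus 1nM final 17-beta-estradiol for 16 hr at 37C. Beta-lactamase reporter read by FRET substrate fluorescence after 2 hours at room temperature.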

[16] = qHTS assay to identify small molecule agonists of the androgen receptor (AR) signaling pathway in the presence of an antagonist - cell viability counter screen (AID 1259379); further: nearly all actives have a fitted effect of over 25% in size; further: potency means the concentration at half of the fitted maximal effect
How it was run: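 Seed MDA-kb2 at 3,000 cells/well; incubate 5 hr, 37C, 0% CO2. Add nilutamide to 3.0uM final, then pin compounds at 15 concentrations. Incubate 16 hr. Add CellTiter-Fluor at 15 hr, read fluorescence after 1 hr.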

[17] = qHTS assay to identify small molecule antagonists of the estrogen receptor beta (ER-beta) signaling pathway - cell viability counter screen (AID 1259382); further: nearly all actives have a fitted effect of over 55% in size; further: potency means the concentration at half of the fitted maximal effect
How it was run: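 In this multiplexed counter screen, cells were seeded at 2,000 per well in medium with 2% charcoal-stripped FBS and incubated 6 hr before compound and 1nM final E2 were added. Sixteen hours later, ATP-based luminescence reported viability.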

[18] = target: Estrogen receptor (Homo sapiens) (UniProt P03372); test: qHTS assay to identify small molecule agonists of the estrogen receptor alpha (ER-alpha) signaling pathway in the presence of an antagonist (AID 1259383; calls by dose curve; further: top concentration of the series differs between compounds; nearly all actives have a fitted effect of over 15% in size)
How it was run: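 Stably transfected VM7Luc4E2 reporter cells, kept 5 days in charcoal-stripped serum, received ICI-182,780 at 10.0nM final before compound addition. Following 22hr incubation at 37C and 5% CO2, luciferase signal was read by luminescence.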

[19] = qHTS assay to identify small molecule phospholipidosis (PLD) inducers (AID 1259344; active means well fitted curve in the direction sought with a large enough effect; an effect the other way counts as inactive or inconclusive)
How it was run: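 Quantitative HTS in HepG2: compound plus LipidTOX Red dye for 24 h, paraformaldehyde fixation with Hoechst 33342, widefield high-content imaging; amiodarone as positive and DMSO as negative control.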

Estrogen receptor beta (Homo sapiens), sequence (Q92731 whole entry, looked up): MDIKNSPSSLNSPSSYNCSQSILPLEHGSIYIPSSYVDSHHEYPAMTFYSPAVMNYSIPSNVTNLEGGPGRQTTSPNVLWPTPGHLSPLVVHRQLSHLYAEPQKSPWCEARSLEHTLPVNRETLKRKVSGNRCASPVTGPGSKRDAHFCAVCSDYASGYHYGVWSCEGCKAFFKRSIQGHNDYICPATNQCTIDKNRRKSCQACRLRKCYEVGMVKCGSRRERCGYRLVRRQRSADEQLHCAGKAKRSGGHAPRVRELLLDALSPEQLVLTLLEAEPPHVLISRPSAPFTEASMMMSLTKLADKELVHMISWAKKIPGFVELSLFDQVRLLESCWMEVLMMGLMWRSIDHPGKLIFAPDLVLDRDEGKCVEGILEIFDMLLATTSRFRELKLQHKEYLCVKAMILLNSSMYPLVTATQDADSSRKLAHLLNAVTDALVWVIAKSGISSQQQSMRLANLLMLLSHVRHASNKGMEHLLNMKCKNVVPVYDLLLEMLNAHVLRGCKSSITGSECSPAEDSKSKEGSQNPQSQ
Thyrotropin receptor (Homo sapiens), sequence (P16473 whole entry, looked up): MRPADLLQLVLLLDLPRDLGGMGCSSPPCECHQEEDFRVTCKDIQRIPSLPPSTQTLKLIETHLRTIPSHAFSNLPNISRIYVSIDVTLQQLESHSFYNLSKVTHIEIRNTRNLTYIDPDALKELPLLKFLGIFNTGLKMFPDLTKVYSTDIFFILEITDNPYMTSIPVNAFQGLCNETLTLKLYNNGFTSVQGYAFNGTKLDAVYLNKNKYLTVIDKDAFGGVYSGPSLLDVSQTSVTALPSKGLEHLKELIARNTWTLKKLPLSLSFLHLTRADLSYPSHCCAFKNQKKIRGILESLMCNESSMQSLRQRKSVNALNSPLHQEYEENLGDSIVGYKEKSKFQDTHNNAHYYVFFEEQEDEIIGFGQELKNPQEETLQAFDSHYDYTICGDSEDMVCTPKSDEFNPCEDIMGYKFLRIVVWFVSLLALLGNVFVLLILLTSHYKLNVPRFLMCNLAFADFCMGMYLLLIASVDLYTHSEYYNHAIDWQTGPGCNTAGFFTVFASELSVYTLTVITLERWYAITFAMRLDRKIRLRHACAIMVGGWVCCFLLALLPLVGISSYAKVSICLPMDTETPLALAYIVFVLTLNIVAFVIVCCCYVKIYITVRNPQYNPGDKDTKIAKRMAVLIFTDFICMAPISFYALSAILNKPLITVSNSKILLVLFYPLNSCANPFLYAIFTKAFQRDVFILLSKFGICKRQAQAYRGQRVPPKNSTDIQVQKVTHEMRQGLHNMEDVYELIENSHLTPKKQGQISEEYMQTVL
Estrogen receptor (Homo sapiens), sequence (P03372 whole entry, looked up): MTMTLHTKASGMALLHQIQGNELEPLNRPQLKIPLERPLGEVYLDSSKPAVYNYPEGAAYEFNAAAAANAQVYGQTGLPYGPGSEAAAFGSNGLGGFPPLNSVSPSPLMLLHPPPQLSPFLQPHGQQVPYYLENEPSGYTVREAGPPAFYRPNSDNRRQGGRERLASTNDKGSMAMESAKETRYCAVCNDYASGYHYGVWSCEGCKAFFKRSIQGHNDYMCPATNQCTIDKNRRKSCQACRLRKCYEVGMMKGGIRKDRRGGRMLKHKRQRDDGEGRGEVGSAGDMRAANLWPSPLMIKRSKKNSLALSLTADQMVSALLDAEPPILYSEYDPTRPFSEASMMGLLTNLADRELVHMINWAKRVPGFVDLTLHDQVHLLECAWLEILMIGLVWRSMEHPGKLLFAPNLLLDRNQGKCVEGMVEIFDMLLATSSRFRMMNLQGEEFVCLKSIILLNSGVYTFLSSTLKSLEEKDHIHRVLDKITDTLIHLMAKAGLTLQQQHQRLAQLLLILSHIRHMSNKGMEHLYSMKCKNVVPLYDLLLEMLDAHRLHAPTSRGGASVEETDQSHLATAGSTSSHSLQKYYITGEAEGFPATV
Androgen receptor (Homo sapiens), sequence (P10275 whole entry, looked up): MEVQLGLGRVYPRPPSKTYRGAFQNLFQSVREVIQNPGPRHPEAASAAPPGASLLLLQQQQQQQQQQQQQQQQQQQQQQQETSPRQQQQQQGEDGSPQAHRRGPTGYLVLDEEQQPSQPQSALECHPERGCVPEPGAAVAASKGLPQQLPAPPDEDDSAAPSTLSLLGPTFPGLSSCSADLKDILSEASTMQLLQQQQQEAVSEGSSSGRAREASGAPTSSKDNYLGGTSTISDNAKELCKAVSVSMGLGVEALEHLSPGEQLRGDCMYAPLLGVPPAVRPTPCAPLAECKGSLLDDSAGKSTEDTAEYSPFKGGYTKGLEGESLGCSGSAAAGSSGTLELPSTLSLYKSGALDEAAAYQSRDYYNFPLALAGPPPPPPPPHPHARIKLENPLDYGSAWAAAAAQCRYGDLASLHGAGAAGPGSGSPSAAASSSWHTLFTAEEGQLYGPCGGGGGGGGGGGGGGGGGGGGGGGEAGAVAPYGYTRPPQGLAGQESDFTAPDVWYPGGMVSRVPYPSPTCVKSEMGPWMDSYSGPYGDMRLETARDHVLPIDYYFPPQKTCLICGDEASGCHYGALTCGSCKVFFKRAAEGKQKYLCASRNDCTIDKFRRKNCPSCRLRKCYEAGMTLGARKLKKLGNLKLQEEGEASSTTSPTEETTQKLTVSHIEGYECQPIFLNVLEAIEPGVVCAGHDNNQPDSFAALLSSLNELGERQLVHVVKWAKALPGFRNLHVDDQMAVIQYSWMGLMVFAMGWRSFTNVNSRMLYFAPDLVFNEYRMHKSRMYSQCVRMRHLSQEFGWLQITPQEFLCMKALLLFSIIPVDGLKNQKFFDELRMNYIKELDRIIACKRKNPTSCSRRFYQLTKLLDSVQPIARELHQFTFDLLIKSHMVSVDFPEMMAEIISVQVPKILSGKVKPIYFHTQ

Structure (SMILES)	Potency [1]	Potency [2]	outcome [3]	Potency [4]	Potency [5]	outcome [6]	Potency [7]	Potency [8]	Potency [9]	Potency [10]	Potency [11]	outcome [12]	Potency [13]	outcome [14]	Potency [15]	Potency [16]	Potency [17]	Potency [18]	outcome [19]
O=[N+]([O-])c1cccc2c([N+](=O)[O-])cccc12	61.4 µM (active)	inactive	inactive	inactive	inactive	inactive	inactive	10.9 µM (active)	inactive	inactive	inactive								
O=C(O)C(Br)CBr (stereo not drawn)		inactive	inactive	inactive	inactive	inactive		inactive			inactive	inactive	inactive	inactive	inactive	inactive	inactive	inactive	
O=C(Oc1ccc(Br)cc1)N1CCN2CCC1CC2		inactive	inactive	inactive		inactive	inactive	inactive		inactive	inactive	inactive	inactive			inactive	inactive	inactive	
C=CCC1=C(C)[C@@H](OC(=O)[C@@H]2[C@@H](C=C(C)C)C2(C)C)CC1=O		inactive	inactive			inactive	inactive						24.3 µM (active)			48.6 µM (active)		inactive	
N#CC(CCc1ccc(Cl)cc1)(Cn1cncn1)c1ccccc1 (stereo not drawn)		inactive	inactive	48.6 µM (active)	27.3 µM (active)	inactive		68.6 µM (active)	inactive	inactive			27.3 µM (active)		30.6 µM (active)	48.6 µM (active)	48.6 µM (active)	inactive	
COc1cccc2c1cc([N+](=O)[O-])c1c(C(=O)O)cc3c(c12)OCO3		inactive		12.2 µM (active)	12.2 µM (active)	inactive	1.54 µM (active)	48.6 µM (active)			inactive		6.86 µM (active)		19.3 µM (active)	48.6 µM (active)	54.5 µM (active)	inactive	
OC(c1ccccc1)(c1ccccc1)C1CCNCC1		inactive	inactive			inactive				inactive	inactive	inactive		inactive	inactive	inactive	inactive		inactive
CCCCOC(=O)c1ccccc1N		inactive	inactive	inactive	inactive	inactive	inactive					inactive			inactive	inactive	inactive		
COC(=O)c1c(C(F)F)nc(C(F)(F)F)c(C2=NCCS2)c1CC(C)C		inactive	inactive	inactive	inactive		inactive	inactive	inactive	inactive	inactive	inactive	inactive	inactive	inactive	inactive	inactive	inactive	
COC(=O)c1ccccc1S(=O)(=O)NC(=O)N(C)c1nc(C)nc(OC)n1		inactive	inactive	inactive	inactive	inactive		inactive				inactive	inactive			inactive	inactive	inactive	
BrCCCCCCBr		inactive	inactive	inactive	inactive		24.3 µM (active)				inactive	inactive	inactive	inactive	inactive	inactive	inactive	inactive	
CCN(CC)CCOC(=O)C(C)(c1ccccc1)c1ccccc1		inactive	inactive	inactive		inactive	inactive	inactive		inactive	inactive	inactive		inactive		inactive	inactive		
